# Source: article PMC5540273 (PLoS ONE, 2017)
# Tests used:
# Settings in all cases: concentration: 1 μM, replicates: in singlicate; n = 1
# [1] = tested on: AXL
# [2] = tested on: T1, BIKE
# T1 construct: gene BMP2K
# [3] = tested on: BLK
# [4] = tested on: BMPR1A
# [5] = tested on: BMPR1B
# [6] = tested on: BMPR2
# [7] = tested on: BMX
# [8] = tested on: BRAF
# [9] = tested on: T2, BRK
# T2 construct: gene PTK6
# [10] = tested on: BRSK1
# [11] = tested on: BRSK2
# [12] = tested on: BTK
# [13] = tested on: BUB1
# [14] = tested on: CAMK1B
# [15] = tested on: CAMK1D
# [16] = tested on: CAMK1G
# [17] = tested on: CAMK1
# [18] = tested on: CAMK2A
# [19] = tested on: CAMK2B
# [20] = tested on: CAMK2D
# 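Further: KINOMEscan kinase panel screen.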
Compound,%Inh [1] [%],%Inh [2] [%],%Inh [3] [%],%Inh [4] [%],%Inh [5] [%],%Inh [6] [%],%Inh [7] [%],%Inh [8] [%],%Inh [9] [%],%Inh [10] [%],%Inh [11] [%],%Inh [12] [%],%Inh [13] [%],%Inh [14] [%],%Inh [15] [%],%Inh [16] [%],%Inh [17] [%],%Inh [18] [%],%Inh [19] [%],%Inh [20] [%]
CN1C(=O)C(Nc2cc(Cl)c(O)c(Cl)c2)=C(c2ccc(Cl)cc2)C1=O [SB-404321],27,0,0,0,0,1,13,0,0,0,0,0,12,25,0,0,0,0,0,0
COC(=O)c1c(-c2ccccc2)c2cc(Br)ccc2c(=O)n1Cc1ccc(S(C)(=O)=O)cc1,7,0,9,0,19,3,17,57,0,29,0,47,15,0,26,21,42,21,6,18
Cc1ccc(Oc2ccc(Nc3ncnc4cc[nH]c34)cc2C)cn1,25,4,0,34,1,13,20,0,0,10,19,19,0,0,34,0,16,0,0,0
CCn1c(-c2ccoc2)nc2cnccc21 [SB-733887],5,6,0,0,10,20,0,1,0,0,0,0,59,0,8,0,2,0,0,0
FC(F)(F)c1ccc(-c2ncn(CCCN3CCOCC3)c2-c2ccncc2)cc1 [SB-217780],40,13,4,7,0,39,1,0,4,13,7,0,0,35,23,3,0,0,0,3
CCC(=O)c1c(-c2ccccc2)c2cc(Cl)ccc2c(=O)n1Cc1cc(C(=O)NC2CC2)n(C)n1,0,0,0,0,0,9,4,62,0,0,0,15,6,0,12,0,20,0,0,0
COc1cccc(C2=C(Nc3cccc(C(=O)O)c3)C(=O)NC2=O)c1 [SB-390770],0,15,1,12,0,10,14,0,7,0,17,0,8,30,0,33,3,22,33,0
COc1cc2ncn(-c3cc(OCc4ccc(S(C)(=O)=O)cc4)c(C(N)=O)s3)c2cc1OC [GW869979],31,0,46,11,30,8,6,6,0,4,0,0,28,0,0,0,0,3,6,0
CCC(=O)c1c(-c2ccccc2)c2cc(Cl)ccc2c(=O)n1Cc1cc(S(C)(=O)=O)n(CCC(C)(C)O)n1,10,21,12,0,6,9,33,1,7,11,0,23,14,0,0,33,7,15,0,24
COc1cc2ncn(-c3cc(OCc4ccncc4Br)c(C(N)=O)s3)c2cc1OC [GW854278],30,39,11,8,6,13,10,2,6,25,20,0,0,0,0,7,0,37,46,17
COc1cc2nccc(Nc3cccc(Oc4ccccc4)c3)c2cc1OC.Cl [GW284543],0,1,69,0,0,0,0,0,60,0,1,24,38,28,0,0,2,0,0,6
COc1cccc(-n2cnc3c(N)ncnc32)c1 [SKF-97416],0,0,0,17,24,57,0,18,0,16,6,0,57,20,11,0,16,0,0,12
CCS(=O)c1ccc(-c2coc3ccc(-c4nnc(C)o4)cc23)cc1 (centres unmarked),0,0,3,0,6,15,18,0,0,0,11,18,0,5,23,2,20,0,3,0
Cc1cccc(-c2nc(Nc3ccc4c(cnn4C)c3)c3ccccc3n2)n1 [GW876731],25,0,0,1,0,1,7,0,0,0,2,0,34,0,0,0,10,0,8,2
CN1C(=O)C(Nc2ccccc2)=C(c2ccccc2)C1=O [SB-300079],0,0,23,12,0,14,0,9,0,0,0,0,32,0,0,0,0,0,0,0
COc1ccc(-c2cc3c(C)nc(N)nc3n([C@H]3CC[C@H](OCCO)CC3)c2=O)cn1,0,22,2,5,1,0,0,0,0,28,0,0,0,7,0,0,0,0,0,0
